# Source: PubChem BioAssay AID2551 (National Center for Advancing Translational Sciences (NCATS), 2010)
# Screen size: about 310,000 compounds; about 17,000 (5.5%) were called active. Not shown: some 11% with an inconclusive outcome. This is one part of a sample in which actives are shown more often than they occur. A number with no mark means an inactive call. Calls follow the shape of the dose curve; as a rule, active = well fitted inhibition curve with a large enough effect; inconclusive = small, poorly fitted or top-dose-only effect, or effect the other way; inactive = no such curve, though single readings can be large or run the other way.
# Target: Nuclear receptor ROR-gamma (Mus musculus) (UniProt P51450)
# Sequence (P51450 whole entry, looked up): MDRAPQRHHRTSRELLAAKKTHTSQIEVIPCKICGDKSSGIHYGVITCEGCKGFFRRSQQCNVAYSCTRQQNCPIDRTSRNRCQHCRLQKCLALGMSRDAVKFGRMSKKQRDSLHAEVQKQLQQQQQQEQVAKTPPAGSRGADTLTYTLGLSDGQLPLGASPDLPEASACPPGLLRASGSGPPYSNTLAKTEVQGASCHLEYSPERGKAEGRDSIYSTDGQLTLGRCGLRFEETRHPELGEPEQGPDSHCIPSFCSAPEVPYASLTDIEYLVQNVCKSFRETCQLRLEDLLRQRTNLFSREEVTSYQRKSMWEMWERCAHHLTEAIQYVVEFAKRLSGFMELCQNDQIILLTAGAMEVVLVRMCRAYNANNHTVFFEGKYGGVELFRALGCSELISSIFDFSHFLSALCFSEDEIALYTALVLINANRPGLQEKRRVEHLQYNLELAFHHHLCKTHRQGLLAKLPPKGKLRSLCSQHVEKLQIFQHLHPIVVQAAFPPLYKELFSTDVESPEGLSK
# Test: qHTS for inhibitors of ROR gamma transcriptional activity; also: nearly all actives have a fitted effect of over 60% in size
# Conditions: Drosophila S2 Gal4-RORgamma UAS-luciferase reporter, 20 h; series mostly up to 53.6 µM; activity change, negative = inhibition: at the top concentration
# Outline: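 In this cell-based reporter format, copper sulfate (700 uM final) drives Gal4–ROR gamma fusion expression from a metallothionein promoter in Drosophila Schneider cells; compounds preincubated 1 hr, reporter read after 20 hr at ambient temperature.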
# % is scaled to controls: 0 for no effect and ±100 for the full control effect; potency is read from the fitted curve at half-maximal effect.
Compound,"activity change, negative = inhibition",Potency
CC(C)[C@H](NC(=O)N1CCn2c1nc1ccccc12)C(=O)NCc1ccc2c(c1)OCO2,-24.8%,
Fc1ccc(COc2cccc(-c3n[nH]c(=S)o3)c2)cc1,,11.2 µM (active)
CC(C)C(NC(=O)c1ccc(Cl)cc1)C(=O)O (configuration not stated),5.86%,
Cc1ccc(S(=O)(=O)Oc2ccc(/C=N/NC(=O)c3ccncc3)cc2)cc1,,inactive
CC1(C)OC2CC3C4CCC5=CC(=O)CCC5(C)C4(F)C(O)CC3(C)[C@]2(C(=O)CCl)O1 (some centres not stated),,10 µM (active)
COc1ccccc1N(CC(=O)Nc1ccccc1C(=O)N1CCCC1)S(C)(=O)=O,3.4%,
Cc1c(NC(=O)CSc2nnnn2-c2ccc(C(=O)O)cc2)c(=O)n(-c2ccccc2)n1C,-0.926%,
Cc1ccc(S(=O)(=O)N2CCN(C(=O)CSc3cc(C)ccc3C)CC2)c(C)c1,,3.16 µM (active)
O=C(CCNC(=O)c1ccc([N+](=O)[O-])cc1)Nc1ccccc1N1CCOCC1,-19.6%,
O=C(CNC(=O)c1cccnc1)N/N=C/c1cc(Br)c(O)c(Br)c1,-21.6%,
O=C(C1CCCN(S(=O)(=O)c2ccccc2)C1)N1CCN(c2ccc(F)cc2)CC1 (configuration not stated),16.8%,
CN1CCC(OC(=O)COc2ccc(Cl)cc2Cl)CC1,-3.03%,
Cc1ccc(C(=O)NC2CCN(C(=O)Nc3ccc(F)cc3)CC2)cc1,3.29%,
COc1ccc(C(=O)N2CCCCC2C(=O)Nc2ccc(-n3nc(C)cc3C)cc2)o1 (configuration not stated),5.06%,
Cc1nnc(SCC(=O)N2CCN(c3ccccc3)CC2)n1-c1ccccc1,18.7%,
NS(=O)(=O)c1cccc(NC(=O)CSc2nc3ccccc3n2-c2ccccc2)c1,-0.215%,
CCOC(=O)c1ccc(NC(=O)CNC(=O)c2ccco2)cc1,0.921%,
Cc1cc(C)c2nc(SCC(=O)N(C)C3CCS(=O)(=O)C3)cc(C)c2c1 (configuration not stated),-1.99%,
C=CCn1c(COc2cccc3cccnc23)nnc1SCC(=O)OC,4.22%,
Cc1cnc(C)c(N2CCN(C(=O)C3CCC(=O)N(CCc4cccc(F)c4)C3)CC2)n1 (configuration not stated),1.08%,
CCCN(CC1COc2ccccc2O1)C(=S)Nc1ccc(C)cc1 (configuration not stated),,15.8 µM (active)
CCC(=O)c1ccc(OCC(=O)Nc2ccc3nc(C)sc3c2)cc1,15%,
Cc1ccc(C(=O)N2CCC(n3nccc3NC(=O)Nc3cccc(F)c3)CC2)cn1,-6.76%,
COc1cc(C(=O)OCC(=O)NC(C)CCc2ccccc2)cc(OC)c1OC (configuration not stated),5.34%,

Compound,"activity change, negative = inhibition",Potency
COc1ccc(C)cc1S(=O)(=O)Nc1cccc(Cl)c1Cl,-0.432%,
O=C(OC1CCOC1=O)c1ccc(-c2nc3ccccc3s2)s1 (configuration not stated),,3.55 µM (active)
COc1ccc(C(=O)NC2CCN(C(=O)Nc3ccc(F)cc3)CC2)cc1,-0.284%,
O=C(COc1ccc2c3c(c(=O)oc2c1)CCCC3)NCC(O)c1ccccc1 (configuration not stated),-20.8%,
COc1ccc(NS(=O)(=O)c2ccc3oc(SCC(N)=O)nc3c2)cc1,43.4%,
COc1ccc2[nH]c(C(=O)N3CCN(C)CC3)c(C)c2c1,11.6%,
COc1ccc(/C=C/C(=O)NC(=S)N2CCCC(C(N)=O)C2)cc1 (configuration not stated),-29.3%,
O=C(O)C1CCCN1S(=O)(=O)c1ccc(Br)cc1 (configuration not stated),6.41%,
CCOC(=O)N1CCN(C(=S)Nc2ccc(C)cc2C)CC1,-1.33%,
COc1ccc(Cc2nnc(N/N=C/c3ccccc3O)[nH]c2=O)cc1OC,,3.98 µM (active)
Cc1ccc(N(NC(=O)C(C)(C)O)C(=O)c2ccccc2)cc1C,-4.04%,
CCOc1ccc(C(=O)Nc2ccc(CN3CCOCC3)cc2)cc1Cl,9.74%,
CC(CCc1ccc(O)cc1)NCc1ccc(Cl)cc1Cl (configuration not stated),-2.34%,
O=S(=O)(/N=C(/Nc1ccccn1)c1ccccc1)c1ccc(Cl)cc1,38.3%,
O=C(Nc1nnc(-c2ccco2)o1)c1ccc(S(=O)(=O)N2CCOCC2)cc1,,1.78 µM (active)
CCOC(=O)N1CCN(Cc2nc(Cc3cccc(C(F)(F)F)c3)no2)CC1,28.2%,
COc1ccc(-n2c(C)csc2=S)cc1,13.1%,
Cc1ccc(S(=O)(=O)NCCC(=O)Nc2cccc(S(N)(=O)=O)c2)cc1C,-17.4%,
CC(C)CC[n+]1ccn(C2=C([O-])c3ccccc3C(=O)/C2=N\S(=O)(=O)c2ccccc2)c1,,11.2 µM (active)
CCOc1cccc(/C=C/c2ccc3ccccc3n2)c1OC(C)=O,,3.98 µM (active)
Cc1ccc(OCc2n[nH]c(=S)n2-c2ccccc2)cc1,,0.708 µM (active)
O=C(N/N=C/c1ccccn1)c1ccc(S(=O)(=O)N2CCCCCC2)cc1,-13.7%,
Cc1cc(C)c(S(=O)(=O)c2cc(F)ccc2C)c(=O)[nH]1,4.32%,
Cn1c(-c2sccc2OCc2cccc(C(F)(F)F)c2)n[nH]c1=S,,4.47 µM (active)

Compound,"activity change, negative = inhibition",Potency
COc1cc(NC(=S)NCc2ccco2)c(OC)cc1Cl,,7.08 µM (active)
CC(=O)c1ccc(N2CCN(S(=O)(=O)c3ccc4c(c3)CC(=O)N4C)CC2)cc1,25.1%,
O=C(Nc1ccccc1C(F)(F)F)N1CCCC1c1cccnc1 (configuration not stated),-3.95%,
NC(=O)c1c(NC(=O)CSc2nc(N)cc(=O)[nH]2)sc2c1CCCC2,11.5%,
CC(=O)Oc1ccc(-c2cccc(C(=O)N3CCCCC3)c2)cc1,25.1%,
COc1cccc(CNC(=O)COc2cc(O)c3c(c2)OC(C)(C)CC3=O)c1,4.48%,
CN1CCN(C(=O)c2ccccc2NC(=O)COc2ccccc2Cl)CC1,7.86%,
CCC(=O)c1cn(CCOc2ccccc2OC)c2ccccc12,-12.4% [at 1.91 µM],
CCN(CC)c1ccc(C(=O)NNC(=O)CCc2nc3ccccc3c(=O)[nH]2)cc1,18.7%,
O=C(CN1CCN(c2cccc(Cl)c2)CC1)Nc1ccc(S(=O)(=O)N2CCOCC2)cc1,14.7%,
COc1ccc(NC(=O)CS(=O)(=O)c2ccccc2)cc1,16.7%,
O=C(CCN1C(=O)[C@@H]2Cc3ccccc3CN2C1=O)NCc1ccccc1,-16.9%,
Cc1cccc(N=C2NC(=O)/C(=C/c3cn(C)c4ccccc34)S2)c1,,12.6 µM (active)
Cc1cc(C)n(CC(O)COc2ccc(C(C)(C)C)cc2)n1 (configuration not stated),-13.9%,
CN(Cc1c(F)cccc1Cl)S(=O)(=O)c1cccs1,-26.5%,
OCCCN1c2ccccc2Nc2nnc(-c3ccccc3)cc21,,10 µM (active)
CCC(C)c1ccc(NC(=S)NCc2ccccn2)cc1 (configuration not stated),,2.51 µM (active)
CCN1N=C(c2ccccc2)CCC1=O,-3%,
Clc1ccc(C(Cn2ccnc2)OCc2ccsc2Cl)c(Cl)c1 (configuration not stated),,12.6 µM (active)
O=C(CN(Cc1ccccc1)C(=O)CCC(=O)Nc1ccccn1)NCCc1ccccc1,24.4%,
COc1ccc(NC(=O)CSc2ccc(-c3ccco3)nn2)c(OC)c1,13%,
[2H]C(CCOS(N)(=O)=O)c1ccccc1 (configuration not stated),-1.7%,
COc1ccc(OC)c(S(=O)(=O)n2c([N+](=O)[O-])cnc2C)c1,-5.1%,
COc1ccccc1OCCn1c(SCC(N)=O)nc2ccccc21,17.5%,
